Test results taken from PubChem BioAssay AID2283125 (EPA ToxCast).
Results filed as inconclusive are left out. Active and inactive are the calls of the source. How the source made its calls: active means hit-call score of the fitted dose curve at least 0.9, where 1 is the maximum; inconclusive means response in the unintended direction; inactive means score below 0.9.

Target: Tyrosine-protein kinase ABL1 (Homo sapiens) (UniProt P00519)
Assay: NVS_ENZ_hAbl: NovaScreen (NVS) Enzymatic Assay for human ABL proto-oncogene 1, non-receptor tyrosine kinase
Description: NVS_ENZ_hAbl is a biochemical, single-readout assay that uses extracted gene-proteins in a cell-free assay. Measurements were taken 1 hour after chemical dosing in a 96-well plate.NVS_ENZ_hAbl is one of one assay component(s) measured or calculated from the NVS_ENZ_hAbl assay. It is designed to make measurements of enzyme activity, a form of enzyme reporter, as detected with fluorescence intensity signals by Fluorescence and electrophoretic mobility shift technology.Data from the assay component NVS_ENZ_hAbl was analyzed into 1 assay endpoint. This assay endpoint, NVS_ENZ_hAbl, was analyzed in the positive analysis fitting direction relative to DMSO as the negative control and baseline of activity. Using a type of enzyme reporter, loss-of-signal activity can be used to understand changes in the enzymatic activity as they relate to the gene ABL1. Furthermore, this assay endpoint can be referred to as a primary readout, because this assay has produced multiple assay endpoints where this one serves a enzymatic activity function. To generalize the intended target to other relatable targets, this assay endpoint is annotated to the kinase intended target family, where the subfamily is non-receptor tyrosine kinase. […]

Chain of Tyrosine-protein kinase ABL1 (Homo sapiens) (P00519 whole entry, looked up): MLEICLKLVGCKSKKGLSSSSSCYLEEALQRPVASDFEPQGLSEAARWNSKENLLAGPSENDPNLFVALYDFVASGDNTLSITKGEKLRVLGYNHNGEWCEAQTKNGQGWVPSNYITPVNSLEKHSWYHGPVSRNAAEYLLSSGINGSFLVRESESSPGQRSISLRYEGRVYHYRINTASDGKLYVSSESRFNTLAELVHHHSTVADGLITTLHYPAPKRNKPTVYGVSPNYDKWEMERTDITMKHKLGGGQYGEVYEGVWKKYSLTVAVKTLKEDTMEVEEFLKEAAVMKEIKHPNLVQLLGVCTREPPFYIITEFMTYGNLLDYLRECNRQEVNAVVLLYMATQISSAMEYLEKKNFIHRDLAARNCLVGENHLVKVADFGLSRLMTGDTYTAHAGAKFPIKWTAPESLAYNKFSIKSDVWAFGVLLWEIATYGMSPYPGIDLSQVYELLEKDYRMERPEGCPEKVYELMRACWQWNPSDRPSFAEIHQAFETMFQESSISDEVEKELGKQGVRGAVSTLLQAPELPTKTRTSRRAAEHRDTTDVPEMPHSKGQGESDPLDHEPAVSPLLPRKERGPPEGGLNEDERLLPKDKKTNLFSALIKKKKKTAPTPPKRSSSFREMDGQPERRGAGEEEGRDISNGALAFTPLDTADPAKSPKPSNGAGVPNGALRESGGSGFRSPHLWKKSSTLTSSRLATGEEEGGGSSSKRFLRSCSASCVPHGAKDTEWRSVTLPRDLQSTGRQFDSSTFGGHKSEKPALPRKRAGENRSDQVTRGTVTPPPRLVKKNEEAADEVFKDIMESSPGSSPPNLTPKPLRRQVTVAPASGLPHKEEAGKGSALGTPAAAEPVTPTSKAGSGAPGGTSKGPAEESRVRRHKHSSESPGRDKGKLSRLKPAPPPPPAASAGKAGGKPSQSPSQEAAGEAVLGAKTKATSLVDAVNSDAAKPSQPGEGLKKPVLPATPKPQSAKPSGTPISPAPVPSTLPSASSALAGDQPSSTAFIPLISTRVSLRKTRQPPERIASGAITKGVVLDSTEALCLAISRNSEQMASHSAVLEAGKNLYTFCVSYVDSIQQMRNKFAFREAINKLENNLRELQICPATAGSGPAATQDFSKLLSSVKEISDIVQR

Row | Structure (SMILES) | outcome
1 | O=C(Nc1ccc([N+](=O)[O-])cc1Cl)c1cc(Cl)ccc1O | inactive
2 | c1ccc2[nH]c(-c3cscn3)nc2c1 | inactive
